Vaccinia mCherry: vaccinia inhibition (mCherry reporter); 0.63% of 310,000 active; Potency, µM (top dose mostly 36.5 µM), for the others: top-dose activity change, negative = inhibition, most hits filed as inhibitors; AID 720579; Vaccinia virus mCherry reporter infection, fluorescence; calls by dose curve; tested in A549 cells; also: potency is read from the fitted curve at half-maximal effect; nearly all actives have a fitted effect of over 35% in size
HCMV antiviral: inhibitors of human cytomegalovirus | HFF cells, HCMV-luciferase reporter, 72 h; active compounds read low | activity change, negative = inhibition, % at 57.5 µM | 4.5% of 410,000 active | AID 1259415; in the data active = activity change below about -60%; inconclusive = no clear call, values can overlap the other calls; inactive = above about -39%
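Inhibition of viral replication was scored as loss of reporter luminescence in HFFs infected with HCMV-luciferase (MOI 1 PFU/cell) for 72 h; compounds tested at 2 doses, normalized to buffer and Salinomycin controls.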
Vaccinia Venus: vaccinia inhibition (Venus reporter) | Vaccinia virus Venus reporter expression, fluorescence | 0.46% of 330,000 active | Potency, µM (series often up to 36.5 µM), without a hit: at the top dose activity change, negative = inhibition, most hits filed as inhibitors; calls by dose curve; tested in A549 cells; also: potency is read from the fitted curve at half-maximal effect; nearly all actives have a fitted effect of over 30% in size
HCV inh: blocks hepatitis C virus; AID 651820; 3.4% of 340,000 active; Huh7.5.1 HCVcc-Cre infection, luciferase reporter, 44 h; Potency, µM (series often up to 41.8 µM), for the others: top-dose activity change, negative = inhibition, actives largely listed as inhibitors; active = well fitted inhibition curve with a large enough effect; inconclusive = small, poorly fitted or top-dose-only effect, or another doubt; inactive = no such curve, though single readings can be large or run the other way; also: potency is read from the fitted curve at half-maximal effect
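Cells seeded at 1,000/well and cultured 4 h, then compounds added followed by HCVcc-Cre virus (~0.5 moi). After 44 h further culture, luciferase substrate was added, plates held 15 min at room temperature, and luminescence read for 15 sec.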
FMDV antiviral: antivirals against foot and mouth disease virus | Potency, µM (top dose mostly 57.9 µM), for the others: at the highest dose activity change, negative = inhibition, most hits filed as inhibitors | FMDV antiviral cell-based qHTS | 1.2% of 410,000 active | AID 1159524; calls by dose curve; tested in HEK293T cells; also: read-out not given here; potency is read from the fitted curve at half-maximal effect; nearly all actives have a fitted effect of over 45% in size
* marks the source's active call; other numbers are inactive results. A selection: hits, their analogues and other compounds. The true share with any hit is near 7.3%. % is scaled to controls: 0 for no effect and ±100 for the full control effect.

What do the screens show for `CCOc1ccc(CN2C(=O)c3ccccc3Sc3ccc(C(=O)NC4CCC(C)CC4)cc32)cc1` (stereo not drawn)?
Vaccinia mCherry: 1.1%; HCMV antiviral: 23.0; Vaccinia Venus: -12.4%; FMDV antiviral: 0.0%

Results for Clc1ccccc1-c1nc2c(NCc3ccccc3)nccc2[nH]1 ?
HCMV antiviral: 3.1

How did O=C(CCCN1C(=O)/C(=C/c2cccc(Br)c2)SC1=S)Nc1cccnc1 do in these assays?
Vaccinia mCherry: inconclusive; HCMV antiviral: -99.4*; Vaccinia Venus: -28.3%; HCV inh: inconclusive; FMDV antiviral: -1.6%

How did Nc1n[nH]c(-c2ccccc2[N+](=O)[O-])n1 do in these assays?
Vaccinia mCherry: -11.2%; HCMV antiviral: -95.8*; Vaccinia Venus: 6.5%; HCV inh: 26.3%; FMDV antiviral: -2.9%

What do the screens show for `CCc1ccccc1NC(=O)CNC(=O)c1n[nH]c(=O)c2ccccc12`?
HCMV antiviral: 4.0; HCV inh: 12.8%; FMDV antiviral: 25.1µM*

How did COCCN(C(=O)COc1ccccc1C#N)c1c(N)n(Cc2ccccc2)c(=O)[nH]c1=O do in these assays?
Vaccinia mCherry: inactive; HCMV antiviral: -11.7; Vaccinia Venus: 7.6%; HCV inh: inconclusive; FMDV antiviral: -14.8%

How did CC(C)=CCC/C(C)=C/CNC(=O)C[C@H]1C[C@H](C(=O)N2CCOCC2)[C@@]2(C)c3[nH]c4ccc(Cl)cc4c3CCN2C1=O do in these assays?
Vaccinia mCherry: inconclusive; HCMV antiviral: -86.0*; Vaccinia Venus: inconclusive; HCV inh: 8.0%; FMDV antiviral: inconclusive

What do the screens show for `CCOC(=O)c1ccc(N2C(=O)c3[nH]nc(-c4ccc(C)cc4)c3C2c2cccc(F)c2)cc1` (stereo not drawn)?
Vaccinia mCherry: inconclusive; HCMV antiviral: -99.2*; Vaccinia Venus: -21.9%; FMDV antiviral: inconclusive

Results for Cc1nn(CC(=O)NCCCN2CC(C)CC(C)C2)c(=O)c2cccn12 (stereo not drawn) ?
Vaccinia mCherry: -14.4%; HCMV antiviral: -31.2; Vaccinia Venus: -11.2%; HCV inh: 23.2%; FMDV antiviral: -5.9%

Results for Clc1ccc(CNc2ncnc3[nH]ncc23)cc1Cl ?
Vaccinia mCherry: 11.2µM*; HCMV antiviral: -33.5; Vaccinia Venus: 10µM*; HCV inh: -18.7%; FMDV antiviral: -20.9%

What do the screens show for `COc1ccc(CC(=O)N2CCc3cc(OC)c(OC)cc3C2C)c(OC)c1` (stereo not drawn)?
Vaccinia mCherry: -7.8%; Vaccinia Venus: -19.2%; HCV inh: -8.4%; FMDV antiviral: -17.1%

What do the screens show for `COc1ccc(C2CC(=O)c3sc(NC(C)=O)nc3C2)cc1` (stereo not drawn)?
Vaccinia mCherry: inactive; HCMV antiviral: -70.2*; Vaccinia Venus: -17.4%; HCV inh: 12.9%; FMDV antiviral: -1.2%

Results for Cc1ccc(C(=O)N/N=C\c2cc3c(cc2Br)OCO3)cn1 ?
Vaccinia mCherry: -2.9%; HCMV antiviral: -33.1; Vaccinia Venus: 2.0%; HCV inh: -7.3%; FMDV antiviral: 1.0%

How did CCOC(=O)c1cc(CC)sc1/N=C/c1c(O)ccc2ccccc12 do in these assays?
Vaccinia mCherry: -19.7%; HCMV antiviral: -70.3*; Vaccinia Venus: -11.2%; HCV inh: -26.9%; FMDV antiviral: -14.7%

Results for O=C(NC(=S)/C(=C1\CCCCCN1)[N+](=O)[O-])c1ccccc1 ?
Vaccinia mCherry: -16.2%; Vaccinia Venus: -6.2%; HCV inh: -23.1%; FMDV antiviral: 12.6µM*

How did CCOc1ccc(-c2cc(NC(=O)c3ccccc3)c(C(=O)OC)s2)cc1 do in these assays?
Vaccinia mCherry: 1.9%; HCMV antiviral: 2.0; Vaccinia Venus: -7.4%; FMDV antiviral: -7.7%

Results for CC(=O)Nc1cccc(-c2nnc(-c3ccccc3)o2)c1 ?
Vaccinia mCherry: inactive; HCMV antiviral: 113.0; Vaccinia Venus: -19.3%; HCV inh: 5.7%; FMDV antiviral: -4.2%

What do the screens show for `COc1ccc(NC(=O)N2CC3(CCN(C(=O)c4cnccn4)CC3)C2)cc1`?
FMDV antiviral: -0.5%

How did S=C(Nc1cccc(Cl)c1Cl)N1CCCC1 do in these assays?
Vaccinia mCherry: -5.0%; HCMV antiviral: -12.9; Vaccinia Venus: -6.9%; HCV inh: 7.2%; FMDV antiviral: 5.4%

What do the screens show for `COCCCn1c(C(=O)Nc2ccc3c(c2)OCO3)cc2c(=O)n3cccc(C)c3nc21`?
Vaccinia mCherry: inconclusive; HCMV antiviral: 3.7; Vaccinia Venus: 5.01µM*; FMDV antiviral: inconclusive

How did CN1CCN(CCCOc2ccc(-c3ccccc3)cc2)CC1 do in these assays?
Vaccinia mCherry: -6.6%; HCMV antiviral: 31.3; Vaccinia Venus: -19.0%; HCV inh: 2.82µM*; FMDV antiviral: 5.5%

How did C=C1C(=O)O[C@H]2C[C@H]1[C@@H](OC(C)=O)C/C(C)=C/CC/C(C)=C\CC[C@]2(C)O do in these assays?
Vaccinia mCherry: 10µM*; HCMV antiviral: -102.6*; Vaccinia Venus: 10µM*; HCV inh: 10µM*; FMDV antiviral: 7.08µM*

How did COc1ccc(Nc2nc(N)c(C(=O)c3ccc(OC)cc3)s2)cc1 do in these assays?
Vaccinia mCherry: 1.78µM*; HCMV antiviral: 1.1; Vaccinia Venus: -25.1%; HCV inh: inconclusive; FMDV antiviral: 3.3%

What do the screens show for `COc1ccc(Nc2nc(N)nc(N)c2S(=O)(=O)c2ccccc2)cc1`?
Vaccinia mCherry: -11.0%; HCMV antiviral: -16.4; Vaccinia Venus: -4.8%; FMDV antiviral: -16.8%

What do the screens show for `CN(Cc1ccccc1)C(=O)Cn1c(=O)c2cccn2c2cccnc21`?
HCMV antiviral: inconclusive; HCV inh: -25.9%; FMDV antiviral: -23.7%

Results for O=C(c1ccc(O)c(Br)c1)c1cc(Br)ccc1O ?
Vaccinia mCherry: inconclusive; HCMV antiviral: -16.6; Vaccinia Venus: -14.6%; HCV inh: 4.1%; FMDV antiviral: -0.2%

Results for CCCc1cc(NCCCN2CCOCC2)n2c(nc3ccccc32)c1C#N ?
HCMV antiviral: -60.1*; Vaccinia Venus: 2.2%; HCV inh: inconclusive; FMDV antiviral: -25.7%

How did CC1(Oc2cccc(C#N)c2)CCN(Cc2ccccc2OC(F)F)C1 (stereo not drawn) do in these assays?
Vaccinia mCherry: inactive; HCMV antiviral: inconclusive; Vaccinia Venus: -22.2%; FMDV antiviral: -24.9%

How did CCN(CC)CCn1c(=N)n(CCOc2ccccc2)c2ccccc21 do in these assays?
HCMV antiviral: inconclusive; HCV inh: 10µM*; FMDV antiviral: inconclusive

Results for CC(C)(C)S(=O)(=O)N1Cc2cc(CO)ccc2[C@H]1CCO ?
HCMV antiviral: 9.8

Results for COC(=O)c1ccc2c(c1)NC(=O)C1CCCN21 (stereo not drawn) ?
Vaccinia mCherry: -6.5%; Vaccinia Venus: -2.6%; HCV inh: -18.9%; FMDV antiviral: -25.9%
